Compound activity deposited in PubChem by National Center for Advancing Translational Sciences (NCATS).
JMJD2A Tudor: inhibitors of human JMJD2A Tudor domain | AlphaScreen JMJD2A-Tudor / H3K4me3 peptide binding | actives 4.4% (n = 390,000) | O75164 | Potency, µM (titrated, usually from 114 µM), most hits filed as inhibitors; also: nearly all actives have a fitted effect of over 50% in size
Sfp inh: Sfp phosphopantetheinyl transferase inhibition | AID 1490 | Biochemical Sfp PPTase activity, qHTS | Potency, µM, actives largely listed as inhibitors | Q9F4F7 | actives 3.5% (n = 310,000);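 also: the enzyme is Sfp with the accession as filed and its product quenches rhodamine fluorescence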
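After 15 min at room temperature with compound, 15 nM Sfp received 5 uM rhodamine-CoA plus 12.5 uM BHQ-2-ybbR (50 mM Hepes pH 7.6, 10 mM MgCl2). Rate came from the fluorescence difference over 30 min, ex 525/em 598 nm.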
BAZ2B inh: inhibitors of human BAZ2B bromodomain; Q9UIF8; AlphaScreen BAZ2B-H3K14Ac peptide displacement; Potency, µM (series often up to 114 µM), usual class: inhibitors; actives 4.4% (n = 360,000); also: nearly all actives have a fitted effect of over 60% in size
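Compounds, titrated to a top concentration of 110 uM, were incubated 30 min at room temperature with preformed BAZ2B/acetyl-K14 H3 peptide complex (50 nM each). Proximity signal was measured by AlphaScreen after 20 min with beads.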
G9a block: G9a (human) methyltransferase inhibition. Q96KQ7. G9a H3K9 monomethylation, AlphaScreen, 2 h. Potency, µM (titrated, usually from 102 µM), most hits filed as inhibitors. actives 8.8% (n = 350,000); also: nearly all actives have a fitted effect of over 75% in size
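Compounds were preincubated with 20 nM G9a for 15 min, after which biotinylated H3K9 peptide (500 nM) and SAM (20 uM) started a 2 h room-temperature reaction. Monomethylated product was quantified by antibody-based AlphaScreen chemiluminescence.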
HP1b binding inh: HP1-beta chromodomain-methylated histone interaction inhibition | P83916 | AlphaScreen HP1-beta / biotin-H3K9me3 peptide binding | Potency, µM (titrated, usually from 114 µM), most hits filed as inhibitors | actives 0.56% (n = 390,000); also: nearly all actives have a fitted effect of over 70% in size
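HP1-beta protein (50 nM final) preincubated 30 min at room temperature with biotinylated H3(1-18)K9me3 peptide (50 nM) in PBS pH 7.4, 0.01% Tween-20, then compound added for 30 min. AlphaScreen streptavidin donor/nickel chelate acceptor beads (10 ug/mL final), 30 min dark, luminescence read.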
Hits are given with their value; n = inactive; u = inconclusive; x = no result shown; [ ] = another dose, or the depositor's remark. Hits are enriched below; roughly 12% of the tested compounds scored in any of these assays. Calls follow the shape of the dose curve; as a rule, active = well fitted curve in the direction sought with a large enough effect; inconclusive = small, poorly fitted or top-dose-only effect, or another doubt; inactive = no such curve, though single readings can be large; an effect the other way counts as inactive or inconclusive.

SMILES	JMJD2A Tudor	Sfp inh	BAZ2B inh	G9a block	HP1b binding inh
COC(=O)COc1ccc(-c2nccc(-c3ccccn3)n2)cc1	n	n	n	n	n
O=c1[nH]c(N/N=C/c2cc3c(cc2[N+](=O)[O-])OCO3)nc2ccccc12	n	u	n	18µM	n
CCC(C)(C)NCC(=O)Nc1ccc(OC(F)(F)F)cc1	n	n	n	n	n
CN1CCN(CCCN(Cc2cccs2)C(=S)Nc2ccc(Cl)cc2)CC1	n	n	n	n	n
COc1ccc(C(=O)Oc2cc(C(=S)N3CCOCC3)ccc2OC)cc1	u	n	n	32µM	n
Cn1c(=O)c2c(nc(NC3CCCC3)n2C)n(C)c1=O	n	n	n	n	n
Cc1cc(Cl)c2c(c1)[C@]1(C(=O)N2)[C@@H]2C(=O)N(Cc3ccccc3)C(=O)[C@@H]2[C@@H]2CCCN21	n	n	u	44.7µM	n
O=C(c1ccco1)N1CCN(C/C=C/c2ccccc2)CC1	n[11.4 µM]	n	n	56.2µM	n
C=CCc1ccc(OCCCCOc2ccc(C(=O)O)cc2)c(OC)c1	n	n	u	u	n
c1coc(CNc2nc(-c3cccs3)cs2)c1	u	n	45µM	20µM	n
CCOc1cc(/C=C2\C(=O)N(c3cccc(C(=O)O)c3)N=C2C(F)(F)F)ccc1OCC(=O)Nc1ccccc1OC	x	n	50µM	x	x
COc1ccc2[nH]c(=O)c(CN(C(C)=O)C3CCCCC3)cc2c1	n	n	n	n	n
N#C/C(C(=O)Oc1ccccc1)=C1\C=CC=CN1	n	n	n	n	n
Cc1cc(NC(=O)CN2C(=O)/C(=C/c3cccc(Br)c3)SC2=S)no1	n	n	n	n	n
O=C1C=C(O)c2cccc3cccc1c23	n	n	n	n[0.501 µM]	n
NC(=O)CSc1nnc(Cc2cccs2)n1C1CCCCC1	n	n	n	n	n
Cc1ccc(CN/C=C/C(=O)c2ccc(Br)cc2)cc1	n	n	n	n	n
Oc1ccc(Nc2nc3ccccc3nc2Nc2ccc(O)cc2)cc1	u	n	50µM	10µM	u
O=C(CN1C(=O)/C(=C/c2ccccc2)SC1=S)Nc1cccnc1	n	n	u	n	n
O=C(c1cccc([N+](=O)[O-])c1)c1ccc2c(c1)OCCOCCOCCO2	n	n	u	n	n
CCOC(=O)/C(C#N)=C\c1cc(OC)c(OC)cc1[N+](=O)[O-]	11µM	n	n	n[0.501 µM]	u
CC(=O)Nc1ccc(C2=NN(C)C(=NCc3ccccc3)SC2)cc1	45µM	n	x	u	n
COc1ccc(Cn2c(C)nc3oc4cc(OC)ccc4c(=O)c3c2=O)cc1	n	n	n	n	n
CC(C)CCNC(=O)Cn1c(NCCC(C)C)nc2c1c(=O)n(C)c(=O)n2C	n	x	x	x	n
O=C(COc1ccc2ccc(=O)oc2c1)NCCCN1CCCC1=O	n	n	n	n	n
SMILES	JMJD2A Tudor	Sfp inh	BAZ2B inh	G9a block	HP1b binding inh
Cc1ccc(/C=N/c2sc3c(c2C#N)CCC3)o1	44.7µM	u	u	17.8µM	n
O=C(O)c1ccc(-n2c(-c3ccccc3)n[nH]c2=S)cc1	28.2µM	79.4µM	n	u	n
Cc1cccc(/N=C2/NC(=O)C(Cc3ccccc3)S2)n1 (centres undefined)	n[11.4 µM]	n	n	n	n
COc1ccccc1OCCSc1nc(-c2ccc(C(C)(C)C)cc2)nc2cc(=O)[nH]n12	n	x	u	n	n
COc1cc(C(=O)OCCC(C)C)cc(OC)c1O	n	u	n	n	n
COc1ccc(NC(=O)C(=O)NCC(c2cccnc2)N2CCc3ccccc3C2)cc1 (centres undefined)	39.8µM	x	10µM	14.1µM	u
COc1ccc(/C(C)=N/NC(=S)Nc2cc(C)ccc2C)cc1	u	n	u	35µM	n
C[C@H]([C@@H](N)C(=O)N[C@@H](C(=O)O)[C@@H]1O[C@H](n2ccc(=O)[nH]c2=O)[C@@H](O)[C@H]1O)[C@@H](O)c1ccc(O)cn1	n	56µM	u	3.2µM	n
O=C(CSc1n[nH]c(-c2ccncc2)n1)Nc1ccccn1	56µM	n	u	u	n
Cc1cccc(CN2CCN(c3ccccn3)CC2)c1	3.2µM	x	x	x	u
COCCn1c(=O)c(-c2ccc(Cl)cc2)nc2cnc(Oc3cccc(Cl)c3)nc21	x	u	x	n[0.501 µM]	x
CCSc1nccc(-c2nn(-c3ccc(C)cc3)ccc2=O)n1	n	n	n	79.4µM	n
COC(=O)c1ccc(CNC(=O)N2CCN(S(=O)(=O)c3ccc(C)cc3)CC2)cc1	n	n	n	n	n
C#CCOCCOCCOCCNc1nc(N2CCN(C(=O)[C@H](CCC(=O)O)n3cc([C@@H](N)CC(N)=O)nn3)CC2)nc(N2CCN(C(=O)[C@H](CCC(=O)O)n3cc([C@@H](N)CC(N)=O)nn3)CC2)n1	20µM	x	x	x	n
O=c1c(=O)n(O)c2ccccc2n1O	50µM	79µM	40µM	10µM	n
CCOC(=O)c1c(C)nc2c(c1-c1ccc(OC)c(OC)c1)C(=O)c1ccccc1-2	n	n	n	n	n
CC1CN(CCOCCSc2ccccc2)CC(C)O1 (centres undefined)	n	n	n	n[12.7 µM]	n
O=C(O)CCCCCCCCc1cn(CCc2c[nH]c3ccccc23)nn1	n	n	n	28.2µM	n
Cc1ccc(CN2CCSc3ccc(C(=O)N4CCN(c5ncccn5)CC4)cc32)cc1	u	50µM	n	n[12.7 µM]	n
CCOc1ccc(S(=O)(=O)Nc2ccc(O)c(Sc3ncn[nH]3)c2)cc1	n	n	n	22µM	n
COc1ccc(N2CCN(C(=O)c3cc(S(=O)(=O)N4CCCCCC4)ccc3OC)CC2)cc1	u	x	u	50µM	u
COc1ccc(NC(=O)CNC(=O)C2CCCCC2)cc1	n	n	n	x	n
COc1ccc2nc(N(Cc3ccccc3)C(=O)CCNC(C)=O)sc2c1	n	n	n	32µM	n
CSc1nnc(NC(=O)c2ccc(S(=O)(=O)N(C)C)cc2)s1	n	n	n	22.4µM	n
COc1ccc(-c2nc3ccccc3c(=O)n2-c2c(C)n(C)n(-c3ccccc3)c2=O)cc1	n	n	n	n	n
SMILES	JMJD2A Tudor	Sfp inh	BAZ2B inh	G9a block	HP1b binding inh
Cc1nc(SCc2ccc(F)cc2)c2oc3ccccc3c2n1	n	n	n	x	n
Cc1ccc(-c2nc(CS(=O)CC(=O)NCc3ccc4c(c3)OCO4)c(C)o2)cc1 (centres undefined)	n	n	n	u	n
Cc1ccc(CNC(=O)c2c(C)cc(=O)oc2C)cc1	n	n	n	n	n
O=S(=O)(c1ccccc1)N1CCN(C2CCN(Cc3ccccc3)CC2)CC1	n	n	n	n	n
COc1c(N2CCN(C(=S)NCc3ccccc3)C(C)C2)c(F)cc2c(=O)c(C(=O)O)cn(C3CC3)c12 (centres undefined)	56.2µM	n	79.4µM	n	n
COc1cc(C(C2=C(O)CC(C)(C)CC2=O)C2C(=O)CC(C)(C)CC2=O)cc(OC)c1OC (centres undefined)	n	50µM	u	u	n
C/C=C/Cn1c(SCc2ccccc2)nc2c1c(=O)[nH]c(=O)n2C	n	u	n	35.5µM	n
COc1cccc(C(=O)NC2CCN(CC(=O)Nc3ccccc3Cl)CC2)c1	n	n	n	n[2.33 µM]	n
